Source: PubChem BioAssay (several laboratories)
Rows were chosen to be rich in hits. Some 2.4% of all compounds tested hit in one or more screens of this group.
p97 ATPase inh – inhibitors of human p97 ATPase, primary screen, biochemical; Transitional endoplasmic reticulum ATPase (Homo sapiens), P55072; recombinant p97 ATPase, Kinase-Glo ATP luminescence, 3 h; inhibition, % at 8 µM; 220,000 compounds, 0.42% hits; AID 1481, 2009; in the data active means inhibition above about 15%;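 further: 0% = DMSO vehicle and 100% = wells lacking enzyme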
EP2 mod – EP2 receptor modulators, cAMP readout, primary screen, cell-based, HTRF cAMP, PGE2 stimulation | Prostaglandin E2 receptor EP2 subtype (Homo sapiens), P43116 | 260,000 compounds, 0.83% hits | EP2-expressing cells, cAMP HTRF FRET, PGE2 co-stimulation | AID 940, 2007 | induction, % at 25 µM;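 active means compounds whose cAMP rise, as percent of the full-agonist control response, exceeds 60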;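 further: rat C6 glioma line stably carrying human EP2 under a CMV promoter; the protocol text gives 20 µM as final concentration; 100% = response of wells given 1 µM PGE2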
Target sequence (P43116 whole entry, looked up): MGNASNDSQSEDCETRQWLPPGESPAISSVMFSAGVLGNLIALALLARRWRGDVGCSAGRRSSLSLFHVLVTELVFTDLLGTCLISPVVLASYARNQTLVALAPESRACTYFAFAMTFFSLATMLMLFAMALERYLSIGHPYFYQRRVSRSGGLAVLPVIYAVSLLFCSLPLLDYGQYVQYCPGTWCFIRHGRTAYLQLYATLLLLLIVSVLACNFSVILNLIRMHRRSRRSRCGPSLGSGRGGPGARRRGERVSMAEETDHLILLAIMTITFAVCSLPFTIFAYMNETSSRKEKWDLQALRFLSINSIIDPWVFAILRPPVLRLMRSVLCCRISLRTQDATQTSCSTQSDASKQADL
Hck Nef HTS – inhibitors of Nef-activated human Hck kinase, primary screen, biochemical, Z-Lyte FRET, 384-well, Hck-YEEI; AID 463187, 2010; inhibition, % at 20 µM; Recombinant Hck-YEEI plus Nef, Z-Lyte FRET kinase assay; 220,000 compounds, 0.68% hits; Tyrosine-protein kinase HCK (Homo sapiens), P08631;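 active means Hck-Nef kinase inhibition above about 50%, limit read from the data; inactive means inhibition below that limit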;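 further: 0% = DMSO with Hck plus Nef and 100% = Hck alone without Nef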
PGE2 EP2 inh – human EP2 receptor antagonists, primary screen, TR-FRET cAMP, C6 glioma cells. Prostaglandin E2 receptor EP2 subtype (Homo sapiens), P43116. C6 glioma cells expressing human EP2; cells stimulated with saturating PGE2. inhibition, % at 25 µM. 260,000 compounds, 0.52% hits. AID 1422, 2008;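 active means percent inhibition above 40 after rounding to a whole number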;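 further: rat C6 glioma host cells with rolipram phosphodiesterase inhibitor present; the protocol text gives 20 µM as final concentration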
Arbovirus anti – antivirals against arbovirus infection, primary screen, cell-based, full library, 10K replicate subset. arbovirus infection cell-based antiviral screen. inhibition, % at 10 µM. 200,000 compounds, 0.37% hits; in the data active means inhibition above about 30%
Active calls of the source: *.

`O=c1[nH]c2cc3c(cc2cc1C(c1nnnn1C1CCCCC1)N1CCc2ccccc2C1)OCCO3` (stereo unspecified) gave EP2 mod 5 and PGE2 EP2 inh 9.
COc1ccc(OC)c(-c2csc(N(C)C(=O)COc3ccc(C)cc3)n2)c1 was read as EP2 mod 32 and PGE2 EP2 inh 54*.
`Cc1ccc(S(=O)(=O)N2c3cc(C)ccc3OCC2C(C)(C)C)cc1` (stereo unspecified) gave p97 ATPase inh -2, EP2 mod 62*, Hck Nef HTS 1, PGE2 EP2 inh 15 and Arbovirus anti -16.
For CC(C)c1ccc(C2=C(O)c3ccccc3C(=O)C2=O)cc1 the results were p97 ATPase inh 2, EP2 mod -22, Hck Nef HTS 5, PGE2 EP2 inh 8 and Arbovirus anti 33*.
`O=C(O)CCCCC1CCSS1` (stereo unspecified) gave p97 ATPase inh 0, EP2 mod 5, Hck Nef HTS 101*, PGE2 EP2 inh 8 and Arbovirus anti -20.
Screening O=C(CSCC(=O)N1CCCCC1)OCC(=O)c1c[nH]c2ccccc12 returned p97 ATPase inh 10, EP2 mod -15, Hck Nef HTS 1, PGE2 EP2 inh 7 and Arbovirus anti 75*.
`COc1ccc(Cl)cc1NC(=O)C1=C(C)NC(=S)NC1c1ccccc1` (stereo unspecified) gave EP2 mod -32 and PGE2 EP2 inh 13.
`CCC(c1nnnn1C(C)(C)C)N(Cc1ccccc1OC)Cc1cc2cc(C)cc(C)c2[nH]c1=O` (stereo unspecified) gave EP2 mod 37 and PGE2 EP2 inh 8.
`CC(C)C(=O)N1CCN(c2ccc(NC(=O)c3ccccc3)cc2)CC1` gave EP2 mod -73 and PGE2 EP2 inh 11.
CCc1cc2c(C)cc(C)cc2nc1SCC(=O)N1CCN(C(=O)c2ccco2)CC1 was read as EP2 mod -10 and PGE2 EP2 inh 7.
Screening CCn1c(SCC(=O)Nc2cccc(OC)c2)nnc1-c1ccco1 returned EP2 mod -32 and PGE2 EP2 inh 4.
For Cc1cc(N)c2ccccc2n1 the results were p97 ATPase inh 4, EP2 mod -15, Hck Nef HTS 16, PGE2 EP2 inh 8 and Arbovirus anti -2.
`CN(C)CCC[C@@H]1c2ccccc2Oc2ccc(C(F)(F)F)cc21` gave EP2 mod -32 and PGE2 EP2 inh 58*.
For Cc1cc(C)cc(Oc2nc(C(F)(F)F)nc3ccccc23)c1 the results were p97 ATPase inh -6, EP2 mod 61*, Hck Nef HTS -2, PGE2 EP2 inh 9 and Arbovirus anti -14.
`Cc1cc(=O)oc2c(CN3CCC(C)CC3)c(O)c(Cl)cc12` gave p97 ATPase inh 1, EP2 mod 16, Hck Nef HTS 118*, PGE2 EP2 inh 12 and Arbovirus anti 11.
`Cc1cc(N2CCOCC2)ccc1/C=C\[N+](=O)[O-]` gave p97 ATPase inh 3, EP2 mod -39, Hck Nef HTS 6, PGE2 EP2 inh 57* and Arbovirus anti -36.
Screening Cc1cc(C)c2nc(C(F)(F)F)nc(N3CC(C)OC(C)C3)c2c1 (stereo unspecified) returned p97 ATPase inh -3, EP2 mod 61*, Hck Nef HTS 4 and Arbovirus anti 0.
C=CCSC1=N/C(=C\c2sccc2C)C(=O)S1 was read as p97 ATPase inh 3, EP2 mod 64*, Hck Nef HTS 4, PGE2 EP2 inh 5 and Arbovirus anti -7.
For COCCNC(=S)N(CCCN(C)C)Cc1cc2cc3c(cc2[nH]c1=O)OCO3 the results were EP2 mod 5 and PGE2 EP2 inh 4.
